Measured values reported in PubChem BioAssay (NCATS).
Results filed as inconclusive are left out. A number with no mark means an inactive call. Active and inactive are the calls of the source. The call rests on the fitted dose curve; in most records, active means well fitted activation curve with a large enough effect; inconclusive means small, poorly fitted or top-dose-only effect; inactive means no such curve, though single readings can be large or run the other way.

molecular target: Cellular tumor antigen p53 (Homo sapiens) (UniProt P04637); test: Primary qHTS for small molecule compounds that upregulate eGFP-tagged delta133p53alpha (in N-terminal) cells. (AID 2060322); conditions: NCI-H358 eGFP-delta133p53alpha fluorescence, 24 h; activation: active compounds read high; further: nearly all actives have a fitted effect of over 75% in size;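 on activation: series mostly up to about 56 µM; 0% = DMSO vehicle and 100% = reference activator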
Sequence (P04637 whole entry, looked up): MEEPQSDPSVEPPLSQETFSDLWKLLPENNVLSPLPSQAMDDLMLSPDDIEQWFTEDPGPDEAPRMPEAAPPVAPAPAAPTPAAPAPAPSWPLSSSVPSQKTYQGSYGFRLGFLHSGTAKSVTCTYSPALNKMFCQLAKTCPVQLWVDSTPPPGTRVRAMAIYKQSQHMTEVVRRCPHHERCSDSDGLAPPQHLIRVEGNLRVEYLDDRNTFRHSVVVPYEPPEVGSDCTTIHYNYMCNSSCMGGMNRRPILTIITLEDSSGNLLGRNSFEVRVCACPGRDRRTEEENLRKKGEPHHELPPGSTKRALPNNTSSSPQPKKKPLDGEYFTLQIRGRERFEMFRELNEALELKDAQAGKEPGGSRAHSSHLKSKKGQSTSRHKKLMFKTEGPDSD
Summary of the method: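 NCI-H358 cells pre-induced 24 h with 10 ng/ml doxycycline to express N-terminal eGFP-delta133p53alpha, then dosed 24 h at 37C without doxycycline; fixed, Hoechst-stained, GFP intensity by laser scanning cytometry, normalized to DMSO (0%) and 57.5 uM 5-azacytidine (100%).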
Potency means the concentration at half of the fitted maximal effect.

**Q.** How did the activation turn out when `C=CC(=O)Nc1cc(NC(=O)c2ccc(C)c(NC(=O)c3ccno3)c2)cc(C(F)(F)F)c1` was run?
**A.** Its activation is 4.58%.

**Q.** With `OCc1ccccn1` as the compound, how does the activation read?
**A.** Its activation is 8.37%.

**Q.** `NS(=O)(=O)c1ccc(C(=O)O)cc1` was tested. Which activation did it give?
**A.** Its activation is -37.9%.

**Q.** How did the activation turn out when `NC(=O)CC[C@@H](N)C(=O)O` was run?
**A.** Its activation is 1.69%.

**Q.** Which activation does the source give for `NC(=O)C1(N2CCCCC2)CCN(CCCN2c3ccccc3CCc3ccc(Cl)cc32)CC1` here?
**A.** The activation was 3.35%.

**Q.** How did the activation turn out when `CCn1c(=O)c2c(nc(C=Cc3ccc(OC)c(OC)c3)n2C)n(CC)c1=O` was run?
**A.** The activation was -8.1%.

**Q.** Which activation does the source give for `C[C@H]1[C@H](NC(=O)C(=NOC(C)(C)C(=O)O)c2csc(N)n2)C(=O)N1S(=O)(=O)O` here?
**A.** The activation was -31.5%.

**Q.** `CC(C)(C)[C@H](NC(=O)c1ccc(N)c(Cl)c1)C(=O)N1CCC[C@@H]1C(=O)N[C@H](C#N)CC(=O)O` was tested. Which activation did it give?
**A.** The activation was -1.07%.

**Q.** With `O=C(NCCCN1CCOCC1)c1ccc(Cl)cc1` as the compound, how does the activation read?
**A.** Its activation is -23.2%.

**Q.** `O=C(OCc1ccccc1)c1ccc(O)cc1` was tested. Which activation did it give?
**A.** Its activation is -15.3%.

**Q.** `CN(CCCN1c2ccccc2CCc2ccccc21)CC(=O)c1ccc(Cl)cc1` was tested. Which activation did it give?
**A.** The activation was -1.69%.

**Q.** Which activation does the source give for `CC(O)CCCCn1c(=O)c2c(ncn2C)n(C)c1=O` (stereo not given) here?
**A.** Its activation is -16.4%.

**Q.** `Nc1nc(=O)n([C@@H]2O[C@H](CO)[C@@H](O)[C@@H]2F)cc1I` was tested. Which activation did it give?
**A.** The activation was -22%.

**Q.** How did the activation turn out when `O=C(Cn1ccnc1[N+](=O)[O-])NCCO` was run?
**A.** Its activation is -9.21%.

**Q.** For `CCCCCCOC(=O)N=C(N)c1ccc(NCc2nc3cc(C(=O)N(CCC(=O)OCC)c4ccccn4)ccc3n2C)cc1`, which activation is on record?
**A.** Its activation is 20.7%.

**Q.** For `C[C@@H]1CN(CCCn2c3ccccc3c3ccccc32)C[C@H](C)N1`, which activation is on record?
**A.** The activation was 16.4%.

**Q.** Which activation does the source give for `CN1Cc2cc(C(=O)N3CCC(C4CCNCC4)CC3)ccc2NC(CC(=O)O)C1=O` (stereo not given) here?
**A.** Its activation is -16.7%.

**Q.** How did the activation turn out when `N#C/C(=C1/SC[C@@H](c2ccc(Cl)cc2Cl)S1)n1ccnc1` was run?
**A.** The activation was -25.9%.

**Q.** For `CCOC(=O)c1cccnc1`, which activation is on record?
**A.** The activation was -9.6%.

**Q.** For `CCn1c(-c2nc3cc(C(=O)N4CCC[C@@H](N)C4)cc(OC)c3n2C)cc2ccccc21`, which activation is on record?
**A.** Its activation is -14.5%.

**Q.** For `CCCOC(=O)c1ccccc1`, which activation is on record?
**A.** Its activation is -2.82%.

**Q.** For `N#C/C(=C1\SCC(c2ccccc2Cl)S1)n1ccnc1` (stereo not given), which activation is on record?
**A.** Its activation is 5.08%.

**Q.** With `CO[C@H]1/C=C\O[C@@]2(C)Oc3c(C)c(O)c4c(O)c(c(C=NN5CCN(C6CCCC6)CC5)c(O)c4c3C2=O)NC(=O)C(C)=CC=C[C@H](C)[C@H](O)[C@@H](C)[C@@H](O)[C@@H](C)[C@H](OC(C)=O)[C@H]1C` as the compound, how does the Potency read?
**A.** Its Potency is 24.3 µM (active).

**Q.** For `O=C(C=Cc1cccnc1)NCCCCC1CCN(C(=O)c2ccccc2)CC1`, which activation is on record?
**A.** Its activation is 8.39%.

**Q.** With `CCOCCn1c(C2CCN(CCc3ccc(C(C)(C)C(=O)O)cc3)CC2)nc2ccccc21` as the compound, how does the activation read?
**A.** The activation was -6.69%.

**Q.** `CCCc1ncc(C[n+]2ccccc2C)c(N)n1` was tested. Which activation did it give?
**A.** The activation was 13.4%.

**Q.** `CC1(C)[C@@H](OC(=O)CCC(=O)O)CC[C@]2(C)[C@H]3C(=O)C=C4[C@@H]5C[C@@](C)(C(=O)O)CC[C@]5(C)CC[C@@]4(C)[C@]3(C)CC[C@@H]12` was tested. Which activation did it give?
**A.** The activation was 0.565%.

**Q.** How did the activation turn out when `CN(C)CCOc1ccc(-c2nc(-c3ccc4c(c3)CCC4=NO)c(-c3ccncc3)[nH]2)cc1` was run?
**A.** The activation was -18.7%.

**Q.** With `CCn1cc(-c2cccc(C(F)(F)F)c2)c2sc(C(N)=NC3CCS(=O)(=O)CC3)cc2c1=O` as the compound, how does the activation read?
**A.** Its activation is 12.3%.

**Q.** For `CN1[C@@H]2CC[C@H]1CC(OC(=O)C(O)c1ccccc1)C2` (stereo not given in full), which activation is on record?
**A.** The activation was 5.08%.

**Q.** `Cc1[nH]c(C=C2C(=O)Nc3ccc(S(=O)(=O)N(C)c4cccc(Cl)c4)cc32)c(C)c1C(=O)N1CCN(C)CC1` was tested. Which Potency did it give?
**A.** The Potency was 6.11 µM (active).

**Q.** For `CCCCCC(N)=O`, which activation is on record?
**A.** The activation was -17.5%.

**Q.** Which activation does the source give for `Cc1ccccc1N1CCN(CCc2nnc3n2CCCC3)CC1` here?
**A.** Its activation is -10.7%.

**Q.** With `Nc1ccc([N+](=O)[O-])cc1O` as the compound, how does the activation read?
**A.** Its activation is -7.53%.

**Q.** `CCC1NC(=O)c2cc(S(N)(=O)=O)c(Cl)cc2N1` (stereo not given) was tested. Which activation did it give?
**A.** Its activation is -21.8%.

**Q.** For `Cc1cccc(C)c1NC(=O)c1ccccc1C(=O)O`, which activation is on record?
**A.** Its activation is 28.5%.

**Q.** With `NC(N)=Nc1nc(CSCCC(N)=NS(N)(=O)=O)cs1` as the compound, how does the activation read?
**A.** Its activation is 11%.

**Q.** Which activation does the source give for `O=C(O)Cc1ccc(CCNS(=O)(=O)c2ccc(Cl)cc2)cc1` here?
**A.** Its activation is -1.67%.

**Q.** With `CCNC(=O)/C=C/c1cccc(Br)c1` as the compound, how does the activation read?
**A.** Its activation is -10.9%.

**Q.** Which activation does the source give for `CC1(C)O[C@@H]2[C@@H](CO[C@@]3(COS(N)(=O)=O)OC(C)(C)O[C@@H]23)O1` here?
**A.** The activation was -2.51%.
